Source: paper PMC5540273 (PLoS ONE, 2017)

Tests used:
Details in all cases: concentration: 1 μM, replicates: in singlicate; n = 1
MST1R = system: MST1R
MST1 = system: T1, MST1
T1 construct: gene STK4

MST2 = system: T2, MST2
T2 construct: gene STK3

MST3 = system: T3, MST3
T3 construct: gene STK24

MST4 = system: MST4
MTOR = system: MTOR
MUSK = system: MUSK
MYLK2 = system: MYLK2
MYLK4 = system: MYLK4
MYLK = system: MYLK
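Note: KINOMEscan kinase panel screen.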

Structure (SMILES) | %Inh (MST1R) | %Inh (MST1) | %Inh (MST2) | %Inh (MST3) | %Inh (MST4) | %Inh (MTOR) | %Inh (MUSK) | %Inh (MYLK2) | %Inh (MYLK4) | %Inh (MYLK)
Cl.Cl.Cl.N#Cc1ccc(CCNc2nccc(-c3cccc(CN4CCNCC4)c3)n2)cc1 [GSK2137462] | 37% | 0% | 0% | 18% | 0% | 0% | 14% | 12% | 38% | 35%
COc1cccc(CNC(=O)NC2CCN(c3ccnc(Nc4ccc(F)cc4)n3)C2)c1 (centres unmarked) [GSK1379723] | 44% | 11% | 0% | 0% | 0% | 15% | 7% | 0% | 0% | 0%
CNc1nc(-c2ccc3c(N)n[nH]c3c2)cc(N2C[C@@H](C(=O)Nc3ccccc3)CC[C@H]2C)n1 [GSK2298859] | 26% | 0% | 0% | 0% | 4% | 3% | 0% | 9% | 0% | 11%
Cn1cnc2c(N)ncnc21 [SKF-97623] | 0% | 0% | 24% | 0% | 0% | 4% | 0% | 0% | 0% | 0%
O=C(Nc1n[nH]c2cc(-c3ccsc3)ccc12)C1CC1 [SB-732932] | 22% | 0% | 34% | 16% | 27% | 0% | 11% | 97.1% | 22% | 24%
